# Data: the supplement of paper PMC4022240
# ± gives the standard deviation.
# T1: HaloTag-ATRX ADD domain (163-292)
# T1 chain: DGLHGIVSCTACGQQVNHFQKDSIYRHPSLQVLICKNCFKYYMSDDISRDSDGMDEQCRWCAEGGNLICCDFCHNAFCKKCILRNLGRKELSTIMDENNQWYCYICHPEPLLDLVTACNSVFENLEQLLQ
# Columns and labels:
# Assay in all cases: peptide microarray binding signal (635 nm), min-max normalized on array (fraction of array maximum); higher = stronger binding
# [1] = target: T1, HaloTag-ATRX ADD domain (163-292)
# Method in brief: (§1)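 Binding signal is the mean intensity of triplicate spots, min-max scaled within each library. Histone 13-mer peptide–cellulose conjugates were spotted in triplicate on nitrocellulose with a Cy3 tracer and blocked overnight at 4°C. Probing lasted 1 h at 4°C, either with biotin-labelled HaloTag reader fusions (10 nM to 1 μM) and streptavidin-Alexa Fluor 647 or with rabbit histone antibodies (1:10,000 to 1:2,000) and anti-rabbit Alexa 647. An Axon GenePix 4000B read signal at 635 nm and misprints at 532 nm.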
# [2] = target: HaloTag-ING2 PHD (mouse Ing2 200-280)
# Method in brief: as §1
# [3] = target: anti-H3K4me3 antibody ab8580
# Method in brief: as §1
# [4] = target: anti-H3K9me3 antibody ab8898
# Method in brief: as §1
# [5] = peptide region: H3 73-85, peptide modifications: H3K79me1 H3T80ph, binder concentration: 1:2,000 dilution
# [6] = peptide region: H3 73-85, peptide modifications: H3K79me1 H3T80ph, binder concentration: 1:10,000 dilution
# [7] = peptide region: H3 73-85, peptide modifications: H3K79me3 H3T80ph, binder concentration: 1:2,000 dilution
# [8] = peptide region: H3 73-85, peptide modifications: H3K79me3 H3T80ph, binder concentration: 1:10,000 dilution
# [9] = peptide region: H3 50-62, peptide modifications: H3S57ph, binder concentration: 1:2,000 dilution
# [10] = peptide region: H3 50-62, peptide modifications: H3S57ph, binder concentration: 1:10,000 dilution
# [11] = peptide region: H3 73-85, peptide modifications: H3K79ac, binder concentration: 1:2,000 dilution
# [12] = peptide region: H3 73-85, peptide modifications: H3K79ac, binder concentration: 1:10,000 dilution
# [13] = peptide region: H3 112-124, binder concentration: 1:2,000 dilution
# [14] = peptide region: H3 112-124, binder concentration: 1:10,000 dilution
binder,measurement,setting,value
EIAQDFKTDLRFQ [H3 73-85 E I A Q D F Kme Tph D L R F Q],peptide microarray binding signal,"[1]; peptide region: H3 73-85, peptide modifications: H3K79me1 H3T80ph, binder concentration: 50 nM",0.001034 ± 5.2e-06
same,peptide microarray binding signal,"[1]; peptide region: H3 73-85, peptide modifications: H3K79me1 H3T80ph, binder concentration: 500 nM",0.00181 ± 3.2e-05
same,peptide microarray binding signal,"[2]; peptide region: H3 73-85, peptide modifications: H3K79me1 H3T80ph, binder concentration: 10 nM",0.00281 ± 8.7e-05
same,peptide microarray binding signal,"[2]; peptide region: H3 73-85, peptide modifications: H3K79me1 H3T80ph, binder concentration: 100 nM",0.00135 ± 7.3e-05
same,peptide microarray binding signal,[3]; [5],0.000283
same,peptide microarray binding signal,[3]; [6],0.000342 ± 3.8e-06
same,peptide microarray binding signal,[4]; [5],0.000921 ± 0.00013
same,peptide microarray binding signal,[4]; [6],0.000634
EIAQDFKTDLRFQ [H3 73-85 E I A Q D F Kme3 Tph D L R F Q],peptide microarray binding signal,"[1]; peptide region: H3 73-85, peptide modifications: H3K79me3 H3T80ph, binder concentration: 50 nM",0.001066 ± 5.3e-06
same,peptide microarray binding signal,"[1]; peptide region: H3 73-85, peptide modifications: H3K79me3 H3T80ph, binder concentration: 500 nM",0.0021 ± 0.00018
same,peptide microarray binding signal,"[2]; peptide region: H3 73-85, peptide modifications: H3K79me3 H3T80ph, binder concentration: 10 nM",0.00221 ± 6.6e-05
same,peptide microarray binding signal,"[2]; peptide region: H3 73-85, peptide modifications: H3K79me3 H3T80ph, binder concentration: 100 nM",0.00333 ± 0.0011
same,peptide microarray binding signal,[3]; [7],0.000887 ± 9.8e-05
same,peptide microarray binding signal,[3]; [8],0.00183 ± 0.00035
same,peptide microarray binding signal,[4]; [7],0.0135 ± 0.0079
same,peptide microarray binding signal,[4]; [8],0.00577 ± 0.0016
EIRRYQKSTELLI [H3 50-62 E I R R Y Q K Sph T E L L I],peptide microarray binding signal,"[1]; peptide region: H3 50-62, peptide modifications: H3S57ph, binder concentration: 50 nM",0.000878 ± 5.7e-05
same,peptide microarray binding signal,"[1]; peptide region: H3 50-62, peptide modifications: H3S57ph, binder concentration: 500 nM",0.00167 ± 0.00017
same,peptide microarray binding signal,"[2]; peptide region: H3 50-62, peptide modifications: H3S57ph, binder concentration: 10 nM",0.00179 ± 2.8e-05
same,peptide microarray binding signal,"[2]; peptide region: H3 50-62, peptide modifications: H3S57ph, binder concentration: 100 nM",0.00085 ± 3.4e-05
same,peptide microarray binding signal,[3]; [9],0.000132 ± 5.8e-06
same,peptide microarray binding signal,[3]; [10],0.000228 ± 4.4e-06
same,peptide microarray binding signal,[4]; [9],0.000755 ± 0.00012
same,peptide microarray binding signal,[4]; [10],0.000461 ± 8.7e-06
EIAQDFKTDLRFQ [H3 73-85 E I A Q D F Kac T D L R F Q],peptide microarray binding signal,"[1]; peptide region: H3 73-85, peptide modifications: H3K79ac, binder concentration: 50 nM",0.003981 ± 1.6e-05
same,peptide microarray binding signal,"[1]; peptide region: H3 73-85, peptide modifications: H3K79ac, binder concentration: 500 nM",0.0121 ± 0.0025
same,peptide microarray binding signal,"[2]; peptide region: H3 73-85, peptide modifications: H3K79ac, binder concentration: 10 nM",0.00537 ± 0.00042
same,peptide microarray binding signal,"[2]; peptide region: H3 73-85, peptide modifications: H3K79ac, binder concentration: 100 nM",0.00298 ± 0.00043
same,peptide microarray binding signal,[3]; [11],0.00166 ± 0.00016
same,peptide microarray binding signal,[3]; [12],0.00428 ± 0.00088
same,peptide microarray binding signal,[4]; [11],0.0114 ± 0.0038
same,peptide microarray binding signal,[4]; [12],0.0106 ± 0.0027
IHAKRVTIMPKDI [H3 112-124 I H A K R V T I M P K D I],peptide microarray binding signal,"[1]; peptide region: H3 112-124, binder concentration: 50 nM",0.00972 ± 0.00063
same,peptide microarray binding signal,"[1]; peptide region: H3 112-124, binder concentration: 500 nM",0.0345 ± 0.00086
same,peptide microarray binding signal,"[2]; peptide region: H3 112-124, binder concentration: 10 nM",0.0135 ± 0.0014
same,peptide microarray binding signal,"[2]; peptide region: H3 112-124, binder concentration: 100 nM",0.0205 ± 0.0093
same,peptide microarray binding signal,[3]; [13],0.00261 ± 0.00029
same,peptide microarray binding signal,[3]; [14],0.001883 ± 1.8e-05
same,peptide microarray binding signal,[4]; [13],0.00415 ± 0.00045
same,peptide microarray binding signal,[4]; [14],0.00167 ± 2.8e-05
